Source: PubChem BioAssay
Shown is part of a subset that was picked to be rich in hits.
DUX4 txn inh: blocks DUX4-driven transcriptional activation | 293T-iDUX4 ZSCAN4-Gaussia luciferase reporter, 24 h; stronger effect = lower value | activity change, negative = inhibition, % (no concentration beside the values) | 0.8% of 37,000 active | AID 1224904;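 active means mean inhibition of at least 10% in the main channel, exceeding the control channel by a set limit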;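 further: 0% = median of neutral control wells and -100% = median of positive control wells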
* hit, by the source's call; ! = a repeat was not active.

SMILES	DUX4 txn inh
CCCC(=O)N1CCC2(CC1)CN(Cc1ccncc1)[C@@H](CO)c1[nH]c3cc(OC)ccc3c12	1.7
COc1ccc(S(=O)(=O)N2[C@@H]3CNC[C@H]2C3c2ccc(-c3cccc(OC)c3)cc2)cc1 (stereo partly drawn)	10.5
O=C(C[C@H]1CC[C@H]2[C@@H](COC[C@@H](O)CN2S(=O)(=O)c2ccc(Oc3ccccc3)cc2)O1)NCCN1CCCCC1	-3.8
COc1cccc(C#Cc2ccc3c(c2)[C@@H]2[C@@H](CCN2C(=O)c2ccc(F)cc2)[C@@H](CO)N3)c1	6.4
CC(=O)N1CC[C@@H]2[C@@H](CO)Nc3ccc(C#Cc4cccnc4)cc3[C@@H]21	4.9
CC=Cc1ccc2n(c1=O)C[C@@H]1[C@@H](CO)[C@H](C(=O)NCC3CC3)N(Cc3nccs3)[C@H]21 (mixture of isomers)	-4.0
CC(C)CC#Cc1ccc([C@@H]2[C@H](CO)N3CCCCN(S(=O)(=O)c4ccc(F)cc4)C[C@@H]23)cc1	0.7
C[C@H](CO)N1C[C@H](C)[C@@H](CN(C)C)Oc2ccc(NC(=O)CCCN(C)C)cc2CC1=O	2.8
C[C@H]1CN([C@@H](C)CO)C(=O)c2c(c3ccccc3n2C)-c2ccccc2CO[C@@H]1CN(C)C	-8.0
COc1ccccc1-c1ccc(C2[C@@H]3CN(C(=O)c4cccnc4)C[C@H]2N3)cc1 (stereo partly drawn)	9.6
O=C(C[C@@H]1C[C@H]2c3cc(NC(=O)Nc4ccc(C(F)(F)F)cc4)ccc3O[C@H]2[C@H](CO)O1)NCc1ccc(Cl)cc1	-37.1*
COc1ccc(S(=O)(=O)N[C@H]2C=C[C@H](CC(=O)NCc3ccccc3F)O[C@@H]2CO)cc1	3.0
C[C@@H]1CN([C@@H](C)CO)C(=O)c2ccccc2-c2ccccc2CO[C@@H]1CN(C)Cc1cccc(C(F)(F)F)c1	-63.1*
O=S(=O)(c1ccccc1)N1CCCCN2[C@H](C1)[C@@H](c1ccc(C#Cc3cccnc3)cc1)[C@@H]2CO	0.3
COc1ccc(C#Cc2ccc([C@@H]3[C@H]4CN(Cc5ccncc5)CCCCN4[C@H]3CO)cc2)cc1	-36.3*
COCC(=O)N1CC(=O)N2[C@H](CO)[C@H](c3ccc(C#Cc4cccnc4)cc3)[C@H]2C1	-21.7*
O=C(Cc1ccccc1)N1C[C@H]2[C@@H](c3ccccc31)[C@@H](CO)N2C(=O)Nc1ccc(F)cc1	-2.8
CCS(=O)(=O)N1CCCCN2[C@H](CO)[C@H](c3ccc(-c4ccccc4C)cc3)[C@H]2C1	-4.6
COc1cccc(NC(=O)N2CC(=O)N3[C@@H](CO)[C@H](c4ccc(C#CC5CCCCC5)cc4)[C@@H]3C2)c1	-47.4*
CCCNC(=O)C[C@H]1CC[C@@H]2[C@H](COC[C@H](O)CN2C(=O)Nc2cccc(Cl)c2)O1	1.0
COc1ccc2c3c([nH]c2c1)[C@H](CO)N(C(=O)Nc1ccc(F)cc1)CC31CN(S(C)(=O)=O)C1	6.9
O=C(C[C@@H]1CC[C@H]2[C@@H](COC[C@H](O)CN2C(=O)Nc2ccccc2)O1)NCc1ccncn1	12.6
COc1cccc(S(=O)(=O)Nc2ccc3c(c2)C(=O)N(C)[C@H]2CC[C@H](CC(=O)Nc4cc(F)ccc4F)O[C@@H]2CO3)c1	-6.5
CN(C)C(=O)[C@@H]1[C@@H](CO)[C@@H]2Cn3c(ccc(C4=CCCC4)c3=O)[C@H]1N2CC1CCCC1	-2.1
CN1c2ccc(-c3cccc(F)c3)cc2[C@H]2[C@H](CCN2C(=O)c2ccccc2F)[C@H]1CO	-45.1*
SMILES	DUX4 txn inh
O=C(NC1CCCC1)N1CC2(C1)[C@H](c1ccccc1)[C@H](CO)N2CC1CC1	-3.3
CN1C(=O)c2cc(NC(=O)Cc3cccs3)ccc2OC[C@@H]2O[C@@H](CC(=O)NCCc3ccncc3)CC[C@@H]21	1.7
C[C@@H]1CC(=O)NCC/C=C\C[C@@H](c2cccc(Cl)c2)NC1=O	-1.9
Cc1ccc(-c2cnc3c(c2)C(=O)N([C@@H](C)CO)C[C@@H](C)[C@@H](CN(C)Cc2ccccc2C(=O)O)O3)cc1	-1.9
C[C@@H]1CN([C@@H](C)CO)C(=O)c2cc(NC(=O)CCCN(C)C)ccc2O[C@@H](C)CCCCO[C@@H]1CN(C)C(=O)Cc1ccccc1	-2.3
CC(C)NC(=O)Nc1ccc2c(c1)C(=O)N([C@@H](C)CO)C[C@H](C)[C@H](CN(C)S(=O)(=O)c1ccc(F)cc1)OCCCC[C@@H](C)O2	3.6
CC(=O)N1CC(=O)N2[C@H](CO)[C@H](c3ccc(C#Cc4cccnc4)cc3)[C@H]2C1	-20.3*
COc1cccc(S(=O)(=O)N2[C@@H]3CNC[C@H]2C3c2ccc(-c3ccccc3C)cc2)c1 (stereo partly drawn)	16.4
C[C@@H]1CN([C@H](C)CO)C(=O)c2cc(C#CC3CCCCC3)cnc2O[C@@H]1CN(C)S(=O)(=O)c1ccccc1	2.3
CCNC(=O)C[C@@H]1CC[C@@H]2[C@H](COC[C@H](O)CN2C(=O)Nc2ccc(C(F)(F)F)cc2)O1	8.8
Cc1ccccc1-c1ccc([C@H]2[C@H](CO)N3CCCCN(S(=O)(=O)c4ccc(F)cc4)C[C@@H]23)cc1	-56.1*
CN1CCCCN2[C@@H](CO)[C@H](c3ccc(C#Cc4ccccc4F)cc3)[C@@H]2C1	2.0
Cc1cccc(S(=O)(=O)N2CCCCN3[C@@H](CO)[C@H](c4ccc(C#C[C@@H](C)O)cc4)[C@@H]3C2)c1	-26.5*
CC(=O)N1CC2(C1)[C@H](c1ccccc1)[C@@H](CO)N2CC1CCOCC1	3.3
C[C@H](CO)N1C[C@H](C)[C@@H](CN(C)C(=O)c2ccccc2)OCCCC[C@H](C)Oc2ccc(NS(=O)(=O)c3ccc(F)cc3)cc2C1=O	2.0
CCC(=O)N1CC[C@@H]2[C@@H](CO)N(C)c3ccc(-c4cccc(F)c4)cc3[C@@H]21	9.9
O=C(C[C@@H]1CC[C@@H]2[C@H](COC[C@H](O)CN2S(=O)(=O)c2ccc(F)cc2)O1)NCc1ccncn1	9.1
Cc1ccccc1-c1ccc(C2[C@@H]3CN(C(=O)C4CCOCC4)C[C@H]2N3)cc1 (stereo partly drawn)	0.6
O=C(c1cccc(F)c1)N1CC[C@@H]2[C@H]1c1cc(-c3ccccc3F)ccc1N[C@@H]2CO	1.1
Cc1ccccc1-c1ccc([C@@H]2[C@@H](CO)N3C(=O)CN(S(C)(=O)=O)C[C@@H]23)cc1	7.0
Cc1ccccc1S(=O)(=O)N1[C@H](C#N)[C@H](c2ccc(-c3ccccc3)cc2)[C@H]1CO	-0.2
O=C(NC1CCCC1)[C@H]1[C@H](CO)[C@H]2Cn3c(cccc3=O)[C@@H]1N2CC1CCCC1	6.7
CCC(=O)N1[C@@H](CO)[C@H](c2ccccc2)C12CN(C(=O)NC1CCCC1)C2	6.7
